Data as given in PubChem BioAssay AID893 (National Center for Advancing Translational Sciences (NCATS), 2007).
Hit rate of the full screen: of about 75,000 compounds, about 5,700 (7.6%) were called active. Not shown: some 7% with an inconclusive outcome. Calls follow the shape of the dose curve; as a rule, active = well fitted inhibition curve with a large enough effect; inconclusive = small, poorly fitted or top-dose-only effect; inactive = no such curve, though single readings can be large or run the other way. This excerpt belongs to a sample that is enriched for actives.
% is scaled to controls: 0 for no effect and ±100 for the full control effect; potency is read from the fitted curve at half-maximal effect.
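Also: the protocol describes HADH2 (HSD17B10) and not the HSD17B4 of the title; nearly all actives have a fitted effect of over 70% in size.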

Each compound was assayed against 3-hydroxyacyl-CoA dehydrogenase type-2 (Homo sapiens) (UniProt Q99714) (assay: qHTS Assay for Inhibitors of HSD17B4, hydroxysteroid (17-beta) dehydrogenase 4). Settings: recombinant HSD17B10, NADH fluorescence kinetic; series mostly up to 57.1 µM; activity change, negative = inhibition: at the top concentration.
Method in brief: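 His-tagged E. coli-expressed HADH2 at 20 nM in 100 mM Tris-HCl pH 9.0 with 0.01 % Tween-20, preincubated 15 min with compound at room temperature. Reaction with 1 mM NAD+ and 90 uM beta-hydroxybutyryl coenzyme A; NADH fluorescence (360/450 nm) read kinetically over 4 min, last minus first point.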
With `CCCc1[nH]nc2c1C(c1ccc(OC(=O)c3ccco3)cc1)C(C#N)=C(N)O2` (centres undefined) the “activity change, negative = inhibition” value was 3.66% (inactive).
In the case of `CCCCn1c(CN2CCN(CCO)CC2)nc2ccccc21`, the “activity change, negative = inhibition” value is reported as 14.8% (inactive).
In the case of `COc1ccc(OC)c([C@H](O)CNC(=O)CN)c1`, the activity change, negative = inhibition is reported as 0.323% [at 25.6 µM] (inactive).
For `Cc1nn(CC(=O)Nc2ccc3c(c2)nc(CN2CCCCC2)n3C)c(=O)c2ccccc12`, the “activity change, negative = inhibition” value was -9.44% (inactive).
For `COC(=O)c1c(NC(=O)c2cccs2)sc2c1CCCC2`, the Potency was 31.6 µM (active).
With `COc1ccccc1C(=O)NCCn1cc(SCC(=O)NCc2ccco2)c2ccccc21` the “activity change, negative = inhibition” value was -14.1% (inactive).
In the case of `c1ccc2sc(SCCSc3nc4ccccc4s3)nc2c1`, the activity change, negative = inhibition is reported as 2.8% [at 11.4 µM] (inactive).
In the case of `COc1ccccc1C(=O)Oc1ccc(N2C(=O)CCC2=O)cc1`, the “activity change, negative = inhibition” value is reported as -11.2% (inactive).
`Cn1c(=O)c2c(nc(NCCc3ccccc3)n2Cc2ccccc2)n(C)c1=O` was tested, and the Potency was 31.6 µM (active).
For `CC(C)(C)c1cc(C(=O)NCc2cccnc2)ccn1`, the “activity change, negative = inhibition” value was 4.84% (inactive).
For `CCn1nc(NC(=O)c2ccco2)c2cc3ccc(C)cc3nc21`, the Potency was 20 µM (active).
For `CCc1nc2ccccc2n(CCOCCOCCn2c(=O)c(CC)nc3ccccc32)c1=O`, the “activity change, negative = inhibition” value was -3.31% (inactive).
In the case of `CCOC(=O)C1=C(C)NC(=O)N(C(C)=O)C1c1ccc(Cl)cc1` (centres undefined), the “activity change, negative = inhibition” value is reported as -3.44% (inactive).
`COC(=O)[C@@H]1C[C@H]2CC[C@H](O)C[C@H]2N1Cc1ccc(N2CCN(C)CC2)cc1` was tested, and the “activity change, negative = inhibition” value was 3.6% (inactive).
With `C[N+]1(CCN=C=NC2CCCCC2)CCOCC1` the activity change, negative = inhibition was -0.294% [at 11.4 µM] (inactive).
With `Cn1c2c(c(=O)n(C)c1=O)C(c1ccc(O)cc1)Nc1ccccc1O2` (centres undefined) the “activity change, negative = inhibition” value was -8.25% (inactive).
With `CCN(CC)S(=O)(=O)c1cccc(C(=O)Nc2ccccc2)c1` the “activity change, negative = inhibition” value was 2.56% (inactive).
For `Cc1ccc(NC(=O)CS(=O)CC(=O)N(c2ccccc2)C(C)C(=O)NC2CCCC2)cc1` (centres undefined), the “activity change, negative = inhibition” value was 1.98% (inactive).
With `COc1cccc(N(C(=O)c2ccn[nH]2)C2(C(=O)Nc3c(C)cccc3C)CCCCC2)c1` the “activity change, negative = inhibition” value was -0.273% (inactive).
`Cc1c(C(=O)Nc2ccccc2Cl)oc2ccc(S(=O)(=O)N3CCC4(CC3)OCCO4)cc12` was tested, and the Potency was 25.1 µM (active).
In the case of `CN1CCN(c2ncncc2-c2ccc(C(=O)N(C)C)cc2)CC1`, the “activity change, negative = inhibition” value is reported as -0.154% (inactive).
`Cc1nc2ccc(NC(=O)N3CCC(c4ccccc4)C3)cc2nc1C` (centres undefined) was tested, and the Potency was 25.1 µM (active).
In the case of `Cn1cccc1C(=O)NC(=O)COC(=O)Cc1coc2ccc3ccccc3c12`, the Potency is reported as 31.6 µM (active).
`O=C(O)c1ccc(Cl)c(S(=O)(=O)Nc2ccccc2Cl)c1` was tested, and the “activity change, negative = inhibition” value was -7.94% (inactive).
With `CC(C)c1cc(CN(C)C)c(O)c(C(C)(C)C)c1` the “activity change, negative = inhibition” value was 5.05% [at 11.4 µM] (inactive).
In the case of `Cc1cccc(CNc2cc(-c3ccccc3Cl)ncn2)c1`, the “activity change, negative = inhibition” value is reported as -4.03% (inactive).
For `O=C(O)c1ccc(-n2cccc2)cc1O`, the Potency was 31.6 µM (active).
In the case of `CC[C@H](c1ccccc1)c1cc(C(C)(C)C)cc(C(C)(C)C)c1O`, the activity change, negative = inhibition is reported as -3.63% [at 11.4 µM] (inactive).
In the case of `O=C1C(c2[nH]c3ccccc3c2O)=Nc2ccccc21`, the Potency is reported as 31.6 µM (active).
For `Cc1cccc(Br)c1`, the “activity change, negative = inhibition” value was 2.64% (inactive).
In the case of `CCCCn1c(CCCNC(=O)CC)nc2ccccc21`, the “activity change, negative = inhibition” value is reported as 1.46% (inactive).
With `Oc1cc(O)c2c(c1)OC(c1ccc(O)c(O)c1)C(O)C2` (centres undefined) the “activity change, negative = inhibition” value was -12.6% (inactive).
For `N#Cc1c(NC(=O)CCCN2C(=O)c3ccccc3C2=O)oc(-c2ccccc2)c1-c1ccccc1`, the “activity change, negative = inhibition” value was 5.71% (inactive).
`O=C(Cl)c1ccc([N+](=O)[O-])cc1` was tested, and the “activity change, negative = inhibition” value was 2.48% (inactive).
With `COc1ccc(N(Cc2cc3cc(OC)ccc3[nH]c2=O)S(C)(=O)=O)cc1` the “activity change, negative = inhibition” value was 5.18% (inactive).
With `CC1CCCC(C)N1CCCNC(=O)c1cc2c(=O)n(C)c3ccccc3c2n1C` (centres undefined) the Potency was 31.6 µM (active).
With `CC[C@@H]1Cc2cc(O)ccc2C2=C1c1ccc(O)cc1C[C@H]2CC` the Potency was 25.1 µM (active).
With `COC(=O)c1ccc(NC(=O)CSc2nnc(Cc3cccn3C)n2-c2ccc(F)cc2)cc1` the “activity change, negative = inhibition” value was 7.48% (inactive).
For `O=C(O)[C@H](CCc1ccccn1)c1ccccc1`, the “activity change, negative = inhibition” value was 1.79% [at 11.4 µM] (inactive).
For `O=C(c1ccco1)N1CCC2(CC1)CCN(c1ncccn1)CC2`, the Potency was 31.6 µM (active).
In the case of `CN(C)C(=O)/N=N\C(=O)N(C)C`, the “activity change, negative = inhibition” value is reported as -21.2% (inactive).
`Cc1ccc(S(=O)(=O)N2CCC(C(=O)N[C@@H](C)C(=O)NCc3ccccc3)CC2)cc1` was tested, and the “activity change, negative = inhibition” value was 6.7% (inactive).
`CC(C(=O)O)N1C(=O)c2cccc3cccc1c23` (centres undefined) was tested, and the “activity change, negative = inhibition” value was 2.71% (inactive).
With `CCCCNc1nc2c(c(=O)[nH]c(=O)n2C)n1CCOc1ccccc1` the “activity change, negative = inhibition” value was 9.4% (inactive).
`COc1ccccc1-n1c(CNC(=O)c2ccccc2)nnc1SCC(=O)Nc1nnc(C)s1` was tested, and the “activity change, negative = inhibition” value was -0.833% (inactive).
For `CC1CCN(C(=O)CSc2ccc3nnc(-c4cccc(F)c4)n3n2)CC1`, the “activity change, negative = inhibition” value was -12.3% (inactive).
`CCOC(=O)c1cnc(-n2nc(C)cc2C)nc1-n1nc(C)cc1C` was tested, and the “activity change, negative = inhibition” value was -10.5% (inactive).
In the case of `NC(=NC(=O)c1ccccc1)C1=C(O)CCC1=O`, the “activity change, negative = inhibition” value is reported as 2.94% (inactive).
In the case of `O=S(=O)(c1ccccc1)N1CCC2(CC1)CN(Cc1nccs1)C2`, the “activity change, negative = inhibition” value is reported as 6.63% (inactive).
With `COCCNC(=O)C(c1ccc(C)o1)N(Cc1cccs1)C(=O)c1snc(C(N)=O)c1N` (centres undefined) the Potency was 25.1 µM (active).
With `CC(=O)Oc1cccc(N2C(=O)C3CC=C(Cl)CC3C2=O)c1` (centres undefined) the “activity change, negative = inhibition” value was 5.42% (inactive).
With `O=C(NCCCN1CCN(C2CCCCC2)CC1)Nc1ccccc1C(F)(F)F` the “activity change, negative = inhibition” value was 13% (inactive).
With `COc1ccc(-n2c(C)nc3c(cnn3-c3ccccc3)c2=O)cc1` the “activity change, negative = inhibition” value was 1.94% (inactive).
For `CCCCOc1ccc(C(=O)NCc2ccco2)cc1`, the “activity change, negative = inhibition” value was -4.29% (inactive).
In the case of `O=C(Nc1ccncc1)c1cc2ccccc2o1`, the “activity change, negative = inhibition” value is reported as 10.3% (inactive).
In the case of `COC(=O)[C@@]1(Cc2ccc(OC)cc2)[C@H]2c3cc(C(=O)N4CCCC4)n(Cc4ccc(OC(F)(F)F)cc4)c3C[C@H]2CN1C(=O)c1ccccc1`, the “activity change, negative = inhibition” value is reported as 14.2% (inactive).
`COC(=O)CNS(=O)(=O)c1ccc(Cc2ccc(S(=O)(=O)NCC(=O)OC)cc2)cc1` was tested, and the “activity change, negative = inhibition” value was 3.44% (inactive).
With `Cc1ccc(N2C(=O)c3oc4ccccc4c(=O)c3C2c2cccnc2)nc1` (centres undefined) the “activity change, negative = inhibition” value was 5.96% (inactive).
For `COc1ccc(/C=C/NC(=O)c2ccc(OC)cc2)cc1`, the activity change, negative = inhibition was 7.09% [at 11.4 µM] (inactive).
In the case of `Cc1ccn2cc(C(=O)NC3CCN(Cc4ccccc4)CC3)nc2c1`, the Potency is reported as 31.6 µM (active).
`Cc1ccc(-n2nc(-c3ccco3)cc2C(=O)NCc2cccnc2)cc1` was tested, and the “activity change, negative = inhibition” value was -29.6% (inactive).
With `Cc1ccc(OCC(O)CN2CCN(CC(O)COc3ccc(C)cc3Cl)CC2)c(Cl)c1` (centres undefined) the “activity change, negative = inhibition” value was 0.725% (inactive).
For `Cc1ccc(CCn2c3c(c4ccccc42)CN(C)CC3)cn1`, the “activity change, negative = inhibition” value was -4.43% (inactive).
In the case of `COc1ccc(C(=O)Nc2ccc3c(c2)OCO3)cc1OC`, the “activity change, negative = inhibition” value is reported as 2.82% (inactive).
